Results filed as inconclusive are left out. A number with no mark means an inactive call. Active and inactive are the calls of the source. The call rests on the fitted dose curve; in most records, active means well fitted curve in the direction sought with a large enough effect; inconclusive means small, poorly fitted or top-dose-only effect, or another doubt; inactive means no such curve, though single readings can be large; an effect the other way counts as inactive or inconclusive.

Sequence of Calcium and integrin-binding protein 1 (Homo sapiens) (Q99828 whole entry, looked up): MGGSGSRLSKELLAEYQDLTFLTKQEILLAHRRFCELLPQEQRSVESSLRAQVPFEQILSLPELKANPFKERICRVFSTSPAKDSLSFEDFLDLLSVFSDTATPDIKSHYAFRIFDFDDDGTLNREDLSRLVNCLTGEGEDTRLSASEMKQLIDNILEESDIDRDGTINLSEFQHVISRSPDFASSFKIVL

Tested on in the first test: not listed separately
Description: qHTS to identify inhibitors of the type 1 interferon - major histocompatibility complex class I in skeletal muscle: primary screen against the NCATS Mechanism Interrogation Plate v5.0 (MIPE) Libary (AID 1347411). Further: nearly all actives have a fitted effect of over 65% in size. Further: potency means the concentration at half of the fitted maximal effect.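 On activity change, negative = inhibition: plate controls were vehicle for no effect and reference inhibitor for full effect.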 Particulars: iHSKM cells + IFN-b, HiBiT-tagged MHC-I luminescence, 24 h; series mostly up to 45.8 µM; activity change, negative = inhibition: at the top concentration. The method, boiled down:
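Seed engineered human myoblasts (HLA-B HiBit) in medium without dexamethasone containing 4 ng/ml IFN-beta; after 1 hr add compound titrations (top 46 uM final). Incubate 24 hrs at 37 C, lyse 10 min with HiBiT reagent, read luminescence.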
(In qHTS, concentration-response curves come from the screen itself.)
In the case of `N#Cc1ccnc(N2C(=O)CC[C@H]2C(=O)N(c2cncc(F)c2)[C@H](C(=O)NC2CC(F)(F)C2)c2ccccc2Cl)c1`, the “activity change, negative = inhibition” value is 14.7%.

Regarding `CNC(=O)c1ccc(Nc2ncc(C(F)(F)F)c(NCc3nccnc3N(C)S(C)(=O)=O)n2)cc1`, the Potency is 5.23 µM (active).

As for `Cc1cc(C)cc(NC(=O)Cc2ccc(OC(C)(C)C(=O)O)cc2)c1`, the “activity change, negative = inhibition” value is -12.9%.

As for `C[C@H](CCC(=O)O)[C@H]1CC[C@H]2[C@@H]3[C@H](O)C[C@@H]4C[C@H](O)CC[C@]4(C)[C@H]3CC[C@]12C`, the “activity change, negative = inhibition” value is 7.65%.

As to `Cc1cc(Nc2ncc(Cl)c(Nc3ccccc3S(=O)(=O)C(C)C)n2)c(OC(C)C)cc1C1CCNCC1`, the Potency is 20.8 µM (active).

For the compound `Cc1nnc(C(C)C)n1C1CC2CCC(C1)N2CCC(NC(=O)C1CCC(F)(F)CC1)c1ccccc1` (centres undefined), the “activity change, negative = inhibition” value is -13.5%.

Regarding `O=C(NC[C@H](O)CN1CCc2ccccc2C1)c1cc(NC2COC2)ncn1`, the “activity change, negative = inhibition” value was -23.9%.

As to `OCc1ccccc1O[C@@H]1O[C@H](CO)[C@@H](O)[C@H](O)[C@H]1O`, the “activity change, negative = inhibition” value is 2.31%.

With `O=c1ccn([C@@H]2O[C@H](CO)[C@@H](O)[C@H]2O)c(=O)[nH]1`, the “activity change, negative = inhibition” value was 19.4%.

Consider `CCOC(=O)[C@H]1O[C@@H]1C(=O)N[C@@H](CC(C)C)C(=O)NCCC(C)C`, for which the “activity change, negative = inhibition” value is 12.8%.

With `CO[C@@H]1COCC[C@@H]1N[C@@H]1CC[C@@](C(=O)N2CCc3ncc(C(F)(F)F)cc3C2)(C(C)C)C1`, the “activity change, negative = inhibition” value is -10.7% [at 15.5 µM].

For the next test, the target named is Calcium and integrin-binding protein 1 (Homo sapiens) (UniProt Q99828). Put plainly: Confirmatory qHTS for Identification of Calcium Integrin Binding Protein 1 (CIB1) Competitor (AID 1508617). Further: nearly all actives have a fitted effect of over 65% in size. Further: potency means the concentration at half of the fitted maximal effect. On activity change, negative = inhibition: on the % scale 0 is the no-effect control and ±100 the full control effect. Particulars: CIB1 binding competition assay, biochemical qHTS; series mostly up to 114 µM; activity change, negative = inhibition: at the top concentration. In short, it runs like this:
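Confirmatory qHTS measures displacement of a FITC-alphaIIb peptide (100 nM) from CIB1-GST (1 uM) by fluorescence polarization. Calcium-containing HEPES buffer, pH 7.4; two 15 min room-temperature incubations.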
Consider `CC(=O)c1c(O)cc2cccc3c2c1CC(C)(O)O3` (centres undefined), for which the Potency was 39.8 µM (active).

As for `OC[C@H]1O[C@@H](Oc2ccc(O)c3cccc(O)c23)[C@H](O)[C@@H](O)[C@@H]1O`, the Potency was 11.2 µM (active).

In the case of `CC(=O)c1c(O)cc2c(c1C)C(=O)CC(O)C2` (centres undefined), the “activity change, negative = inhibition” value was -18.6%.

`CC[C@@H](c1ccc(F)c(F)c1)n1c(C(=O)OC)c(-c2ccno2)[nH]c1=S`: the “activity change, negative = inhibition” value was -12.4%.

A further test shares this target. Put plainly: Primary qHTS for Identification of Calcium Integrin Binding Protein 1 (CIB1) Competitor (AID 1508620). Further: top concentration of the series differs between compounds; on the % scale 0 is the no-effect control and ±100 the full control effect. Particulars: CIB1-GST / FITC-alphaIIb peptide fluorescence polarization; series mostly up to 57.7 µM; activity change, negative = inhibition: at the top concentration. The method, boiled down: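 Fluorescence polarization competition: GST-tagged CIB1 (1 uM final) preincubated with compound 15 min at room temperature, then FITC-labelled alphaIIb peptide (100 nM final) added. After 15 min at room temperature, polarization read at Ex 480/Em 540.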
`C[C@@H](Nc1cc(NS(=O)(=O)N2CCC2)nc(SCc2cccc(F)c2F)n1)[C@@H](O)CO`: the “activity change, negative = inhibition” value was -2.2% [at 114 µM].

In the case of `NCCOCCOCCNC(=O)Cc1ccc(Nc2nc(NCc3ccc(F)cc3)nc(NCC3CCCCC3)n2)cc1`, the “activity change, negative = inhibition” value is -13.4% [at 114 µM].

With `N#Cc1ccnc(N2C(=O)CC[C@H]2C(=O)N(c2cncc(F)c2)[C@H](C(=O)NC2CC(F)(F)C2)c2ccccc2Cl)c1`, the Potency result was “inactive”.

On to `C=CC(C)(C)C12CC3C(=O)NC(Cc4cnc[nH]4)C(=O)N3C1Nc1ccccc12` (centres undefined), for which the “activity change, negative = inhibition” value is -3.75%.

In the case of `C=C1CCC2[C@@](C)(C=O)CCC[C@]2(C)[C@H]1CC/C(C)=C/CO` (some centres undefined), the “activity change, negative = inhibition” value was -6.52% [at 114 µM].

Turning to `COC1=CC(=O)O[C@@H](CCc2ccccc2)[C@@H]1O`, the “activity change, negative = inhibition” value is 2% [at 114 µM].

On to `CNC(=O)c1ccc(Nc2ncc(C(F)(F)F)c(NCc3nccnc3N(C)S(C)(=O)=O)n2)cc1`, for which the Potency result was “inactive”.

`CCn1cc(C2=NOC(C(=O)Nc3c(C)n(C)n(-c4ccccc4)c3=O)C2)c(C)n1` (centres undefined): the “activity change, negative = inhibition” value is 1.28% [at 114 µM].

On to `Cc1cc(C)cc(NC(=O)Cc2ccc(OC(C)(C)C(=O)O)cc2)c1`, for which the “activity change, negative = inhibition” value is 3.2% [at 114 µM].

On to `CO[C@@]12CC3[C@@H]([C@@H](O)[C@@H](OC(C)=O)C4[C@](C)(COC(C)=O)CCC[C@]34C)[C@@H](C)C1=CC(=O)O2` (some centres undefined), for which the “activity change, negative = inhibition” value was 4.13%.

`O=C1NCc2nc3ccccc3c(=O)n2C1Cc1c[nH]c2ccccc12` (centres undefined): the “activity change, negative = inhibition” value is -3.41%.

Turning to `O=C(/C=C/c1ccc(O)cc1)OCC1=CC2OC(=O)C3=CO[C@@H](O[C@@H]4O[C@H](CO)[C@@H](O)[C@H](O)[C@H]4O)[C@H]1[C@@H]32` (some centres undefined), the “activity change, negative = inhibition” value was -0.472%.

`CC(C)CC1(C(=O)OCc2ccc(O[C@@H]3O[C@H](CO)[C@@H](O)[C@H](O)[C@H]3O)cc2)CC(=O)OC(C(=O)O)CC(=O)OCC2OC(O1)C(OC(=O)/C=C/c1ccc(O)cc1)C(O)C2O` (some centres undefined): the “activity change, negative = inhibition” value is 2.29% [at 30.2 µM].

Regarding `Cc1cc(Nc2ncc(Cl)c(Nc3ccccc3S(=O)(=O)C(C)C)n2)c(OC(C)C)cc1C1CCNCC1`, the Potency result is “inactive”.

As for `CC1(C)CC[C@]2(C(=O)O)CC[C@]3(C)C(=CCC4[C@@]5(C)C[C@@H](O)[C@H](O)C(C)(C)C5CC[C@]43C)[C@@H]2[C@@H]1O` (some centres undefined), the “activity change, negative = inhibition” value is -0.811%.

Take `CC(=O)O[C@@H]1C[C@@]23C[C@@]24CC[C@H](OC2OC[C@@H](O)[C@H](O)[C@H]2O)C(C)(C)[C@@H]4CC[C@H]3[C@]2(C)CC3OC4(C[C@@H](C)C3[C@@]12C)OCC1(C)OC14` (some centres undefined): the “activity change, negative = inhibition” value was -2.72% [at 30.2 µM].

For `Cc1nnc(C(C)C)n1C1CC2CCC(C1)N2CCC(NC(=O)C1CCC(F)(F)CC1)c1ccccc1` (centres undefined), the “activity change, negative = inhibition” value was 4.96% [at 114 µM].

Regarding `O=C(c1ccccn1)c1cnn2c(-c3ccncc3)ccnc12`, the “activity change, negative = inhibition” value was -3.4% [at 114 µM].

Turning to `COC1C2=C(COC2=O)C2(C)CCCC(C)(CO)C2C1OC(=O)c1ccccc1` (centres undefined), the “activity change, negative = inhibition” value is -13.4%.

For `CC(C)[C@@H](C)/C=C/[C@@H](C)[C@H]1CC[C@H]2C3=CC=C4C[C@@H](O)CC[C@]4(C)[C@H]3CC[C@]12C`, the “activity change, negative = inhibition” value was 4.59%.

In the case of `CC1(C)CC[C@]2(C(=O)O[C@@H]3O[C@H](CO)[C@@H](O)[C@H](O)[C@H]3O)CC[C@]3(C)C(=CCC4[C@@]5(C)C[C@@H](O)[C@H](O)C(CO)(CO)C5CC[C@]43C)C2[C@@H]1O` (some centres undefined), the “activity change, negative = inhibition” value is -1% [at 30.2 µM].

For `CC(=O)OC(C)OC(=O)C(C)c1ccc(-c2ccccc2)c(F)c1` (centres undefined), the “activity change, negative = inhibition” value was -13.5% [at 114 µM].

For the compound `COc1ccc(/C=C/C(=O)O[C@@H]2[C@@H](O)[C@H](C)O[C@@H](OC3C4C=COC(O[C@@H]5O[C@H](CO)[C@@H](O)[C@H](O)[C@H]5O)C4C4(CO)OC34)[C@@H]2O)cc1OC` (some centres undefined), the “activity change, negative = inhibition” value was 2.85% [at 30.2 µM].

In the case of `C=C1CCC2C(C)(C)C(O)CCC2(C)C1CCC(C)CCOC(=O)CCC(=O)O` (centres undefined), the “activity change, negative = inhibition” value was -8.6%.

Take `O=C(NC[C@H](O)CN1CCc2ccccc2C1)c1cc(NC2COC2)ncn1`: the Potency result is “inactive”.

As for `CCC(C)(O)C(O)C(=O)OCc1ccc(O[C@@H]2O[C@H](CO)[C@@H](O)[C@H](O)[C@H]2O)c(OC)c1` (some centres undefined), the “activity change, negative = inhibition” value was -6.18%.

For `CNc1nc(Nc2cnn([C@H]3CCN(C4COC4)C[C@@H]3F)c2Cl)ncc1C(F)(F)F`, the Potency result was “inactive”.

Consider `OCc1ccccc1O[C@@H]1O[C@H](CO)[C@@H](O)[C@H](O)[C@H]1O`, for which the “activity change, negative = inhibition” value was -12.7% [at 114 µM].

For the compound `O=c1ccn([C@@H]2O[C@H](CO)[C@@H](O)[C@H]2O)c(=O)[nH]1`, the “activity change, negative = inhibition” value is -2.23% [at 114 µM].

Regarding `C=C[C@H]1[C@H](O[C@@H]2O[C@H](CO)[C@@H](O)[C@H](O)[C@H]2O)OC=C2C(=O)OCC[C@]21O`, the “activity change, negative = inhibition” value was -2.19%.

Take `CCOC(=O)[C@H]1O[C@@H]1C(=O)N[C@@H](CC(C)C)C(=O)NCCC(C)C`: the “activity change, negative = inhibition” value was -4.82% [at 114 µM].

`CN1Cc2c(N)cccc2C(c2ccccc2)C1` (centres undefined): the “activity change, negative = inhibition” value is -4.39% [at 114 µM].

On to `C=C1C(=O)OC2/C=C(\C)CC/C=C(\C(=O)O)CC/C=C(\C)CCC12` (centres undefined), for which the “activity change, negative = inhibition” value was -6.26%.

`CO[C@@H]1COCC[C@@H]1N[C@@H]1CC[C@@](C(=O)N2CCc3ncc(C(F)(F)F)cc3C2)(C(C)C)C1`: the Potency entry was “inactive”.

The record behind these values is PubChem BioAssay (NCATS).
